Experiments:
Test in all cases: PBM binding z-score (relative to random genomic background probes); higher = stronger binding; sequences stand for … in GC…GCGATTGACAGCGTAGAATGAAGG
[1] = tested on: FXR:RXRa (NR concentration 270 nM, RXRa partner concentration 90 nM)
How it was run: (§1)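 Ligand-free nuclear receptor dimers were applied to custom Agilent 4×180K protein-binding microarrays whose double-stranded probes carried direct-repeat seeds, single-nucleotide variants, half-site ablations and random human genomic background sequences in 34-nt variable regions. Incubation lasted 1 h. Binding z-scores were computed against the random background probes from regression-normalized fluorescence.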

[2] = tested on: LXRa:RXRa (NR concentration 270 nM, RXRa partner concentration 90 nM)
How it was run: as §1

[3] = tested on: LXRa homodimer (NR concentration 270 nM)
How it was run: as §1

[4] = tested on: LXRb:RXRa (NR concentration 270 nM, RXRa partner concentration 90 nM)
How it was run: as §1

[5] = tested on: LXRb homodimer (NR concentration 270 nM)
How it was run: as §1

[6] = tested on: PPARa:RXRa (NR concentration 270 nM, RXRa partner concentration 90 nM)
How it was run: as §1

[7] = tested on: PPARg:RXRa (NR concentration 180 nM, RXRa partner concentration 90 nM)
How it was run: as §1

[8] = tested on: PPARg:RXRa 270nM:90nM, anti-RXR (NR concentration 270 nM, RXRa partner concentration 90 nM)
How it was run: as §1

[9] = tested on: PPARg:RXRa 30nM:10nM, anti-RXR (NR concentration 30 nM, RXRa partner concentration 10 nM)
How it was run: as §1

[10] = tested on: PPARg:RXRa 90nM:30nM, anti-RXR (NR concentration 90 nM, RXRa partner concentration 30 nM)
How it was run: as §1

[11] = tested on: PPARg:RXRa DBDmut IVT, anti-RXR (DBD mutation: RXRa K156A/R161A, NR concentration 270 nM, RXRa partner concentration 90 nM)
How it was run: as §1

[12] = tested on: PPARg:RXRa IVT, anti-PPARg (NR concentration 270 nM, RXRa partner concentration 90 nM)
How it was run: as §1

[13] = tested on: PPARg DBDmut:RXRa IVT, anti-PPARg (DBD mutation: PPARg1 K132A/R137A, NR concentration 270 nM, RXRa partner concentration 90 nM)
How it was run: as §1

[14] = tested on: PPARg DBDmut IVT, anti-PPARg (DBD mutation: PPARg1 K132A/R137A, NR concentration 270 nM)
How it was run: as §1

[15] = tested on: PPARg homodimer (NR concentration 180 nM)
How it was run: as §1

[16] = tested on: PXR:RXRa (NR concentration 270 nM, RXRa partner concentration 90 nM)
How it was run: as §1

[17] = tested on: PXR homodimer (NR concentration 270 nM)
How it was run: as §1

[18] = tested on: RARa:RXR (NR concentration 270 nM, RXRa partner concentration 90 nM)
How it was run: as §1

[19] = tested on: RARa homodimer (NR concentration 270 nM)
How it was run: as §1

[20] = tested on: RARb:RXRa (NR concentration 270 nM, RXRa partner concentration 90 nM)
How it was run: as §1

| Sequence | PBM binding z-score [1] | PBM binding z-score [2] | PBM binding z-score [3] | PBM binding z-score [4] | PBM binding z-score [5] | PBM binding z-score [6] | PBM binding z-score [7] | PBM binding z-score [8] | PBM binding z-score [9] | PBM binding z-score [10] | PBM binding z-score [11] | PBM binding z-score [12] | PBM binding z-score [13] | PBM binding z-score [14] | PBM binding z-score [15] | PBM binding z-score [16] | PBM binding z-score [17] | PBM binding z-score [18] | PBM binding z-score [19] | PBM binding z-score [20] |
| --- | --- | --- | --- | --- | --- | --- | --- | --- | --- | --- | --- | --- | --- | --- | --- | --- | --- | --- | --- | --- |
| GATACAGGGTCAGCTAGGGGCCAGAGTATGGAAA | 5.14 | 2.64 | -0.494 | 2.7 | -0.084 | 4.79 | 3.88 | 3.46 | 0.617 | 1.94 | 1.75 | 2.41 | -0.163 | -0.667 | 3.15 | 2.94 | -0.0214 | 4.97 | 0.262 | 4.22 |
| CGTCCAAGGTCAATGCTAGGTCAGTTAAAGCATT | 6.86 | 5.46 | 3.07 | 4.57 | 0.641 | 5.2 | 3.88 | 4.44 | 1.26 | 3.34 | 3.07 | 3.94 | 0.0858 | 0.055 | 4.36 | 4.89 | 1.22 | 5.78 | 1.02 | 5.21 |
| ACTTACGGGTCAACGAGGTTATAGCTCGCGTATA | 7.28 | 5.05 | 0.77 | 4.4 | 0.524 | 5.72 | 5.51 | 5.57 | 2.36 | 4.17 | 3.43 | 4.16 | 1.04 | 0.353 | 3.06 | 5.45 | 2.82 | 5.16 | 0.0894 | 4.36 |
| TAGGCTAGGTCATGCGGGCCAGTATAGTGTCGGC | 3.97 | 2.69 | 0.422 | 1.26 | 0.000142 | 3.1 | 2.29 | 2.28 | 0.305 | 1.33 | 2.31 | 2.92 | 0.345 | 0.348 | 1.24 | 1.21 | -0.485 | 2.05 | 0.442 | 3.84 |
| CCAGGCAGGTGAAAGGTAACTCAGTCTGGTACGC | 0.326 | 0.496 | -0.353 | 0.47 | -0.921 | 3.13 | 5.95 | 6.52 | 4.44 | 7.19 | 2.16 | 3.13 | -1.38 | -0.814 | 1.59 | 0.457 | -0.265 | 1.53 | -0.973 | 1.02 |
| ATCGAAAGGTCGACGGTGAGTATACCCACCCGAA | 4.38 | 3.44 | 0.131 | 2.47 | 0.548 | 4.12 | 2.45 | 3.09 | 1.17 | 2.63 | -0.188 | 1.6 | 0.9 | 0.777 | 1.58 | 2.43 | -0.256 | 3.22 | 0.352 | 3.8 |
| TCTTGTAGATCAACCGGAGGTTAAGAAAGATCGA | 0.397 | 1.58 | 1.09 | 1.17 | -0.00394 | 1.26 | -0.257 | 1.55 | 2.69 | 2.15 | 1.73 | 0.867 | 0.463 | 0.343 | -0.156 | 0.984 | 0.000543 | 1.25 | -0.186 | 0.743 |
| CCGAGTAGGTTATGGGGCATTTAGGCAACGGTGA | 0.297 | 0.407 | 0.011 | 0.603 | -0.473 | 2.22 | 3.51 | 4.47 | 2.4 | 4.37 | 3.07 | 3.53 | -0.425 | -0.513 | 2.12 | -0.00225 | -0.192 | 0.292 | 0.0296 | 0.919 |
| TAGCCGAGGTCATTGGGCCAGTATAGTACGCATC | 7.32 | 5.83 | 2.5 | 5.28 | 1.76 | 6.2 | 6.77 | 6.15 | 3.26 | 5.02 | 2.68 | 4.59 | -0.49 | 0.82 | 2.28 | 5.5 | 2.28 | 4.87 | 0.0596 | 4.78 |
| TCTTGTAGATCAGCAGGTGAAGAAAGCTGGCCAA | 0.169 | -0.0408 | -0.605 | -0.0895 | -0.698 | 0.51 | -0.409 | 1.19 | 2.2 | 1.8 | 1.32 | 0.857 | 0.193 | -0.252 | -1.42 | -0.182 | -0.577 | 0.0618 | -0.865 | -0.138 |
| TCTCGGAGGCCACGAAGGTCAGAGCTTTCCAGAG | 0.966 | 1.34 | -0.257 | 1.25 | -1.36 | 2.21 | 0.256 | 1.82 | 1.63 | 1.54 | 1.55 | 1.81 | -1.16 | -1.03 | 0.239 | 2.19 | 0.613 | 2.29 | -1.17 | 3.38 |
| TCGAGTAGGTTACTAATGGGGCATTCAGCTTTCT | -0.458 | 2.4 | -0.454 | 1.24 | -0.917 | 0.717 | -0.149 | 0.701 | 0.939 | 0.928 | 3.02 | 2.39 | 0.0923 | -0.475 | -0.0554 | 0.00033 | -0.441 | 0.224 | -0.684 | 0.494 |
| GCTATTAGTTGAAAGCGCAACCGAATGATTCTCG | -0.0843 | -0.353 | 0.0981 | -0.318 | -0.315 | -0.41 | 0.157 | -0.0229 | 0.0302 | -0.22 | 0.316 | -0.176 | -0.265 | -0.6 | 0.252 | -0.405 | -0.357 | -0.564 | -0.0512 | -0.343 |
| TGAATGAGGTTATAAGAGCAGGGAACGTTGCAAA | 1.63 | 1.78 | -0.152 | 0.923 | -0.0285 | 2.86 | 1.32 | 2.13 | 0.717 | 1.52 | 1.21 | 1.65 | 0.835 | 0.627 | 0.672 | 0.661 | -0.193 | 1.39 | 0.226 | 1.29 |
